Cardio protect – cardioprotection against H2O2-induced cell death, primary screen, uHTS, H9c2 cells, ATPLite luminescence | H9c2 cardiomyocytes, H2O2 injury protection, 2 h | protection from H2O2 cell death, % at 20 µM | 0.63% of 360,000 active;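 active = compounds giving at least 50% protection of heart cells from peroxide-induced death in the single-dose screen, raw or plate-pattern-corrected value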
PfG6PD inh – PfG6PD enzyme inhibitors, primary screen, biochemical, fluorescence intensity, uHTS | AID 504690, 2011 | inhibition, % at 20 µM | 0.78% of 350,000 active | PfGluPho enzyme, NADPH resazurin-diaphorase fluorescence;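 active = inhibition reaching at least a set limit at 20 µM in the primary screen, cut at about 59% in these data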
NadD block – inhibitors of S. aureus NadD, primary screen, biochemical, colorimetric, uHTS; Nicotinate-nucleotide adenylyltransferase NadD (Staphylococcus aureus N315); purified NadD enzyme, colorimetric absorbance read-out; inhibition, % at 20 µM; AID 602399, 2012; 0.78% of 360,000 active; in the data active = inhibition above about 26%
H9c2 TAG inh – inhibitors of triacylglycerol accumulation, primary screen, cell-based, uHTS, fluorescence, H9c2. H9c2 cells, Nile Red lipid (TAG) fluorescence; cells loaded with 200 µM oleic acid. inhibition, % at 12.5 µM. 0.66% of 230,000 active;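 active = pattern-corrected inhibition of lipid staining of at least 50% with the nuclear-stain viability signal not falling by more than 50%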
A3A deaminase – APOBEC3A ssDNA deaminase inhibitors, primary screen, selectivity assay for APOBEC3G inhibitor project, biochemical, FAM/TAMRA oligo cleavage fluorescence. recombinant A3A, FAM/TAMRA ssDNA deamination fluorescence. 0.41% of 330,000 active. DNA dC->dU-editing enzyme APOBEC-3A (Homo sapiens), P31941. inhibition, % at 20 µM;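 active = at least 40% inhibition at 20 µM here, with at most 30% in a related deaminase screen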
Target sequence (P31941 whole entry, looked up): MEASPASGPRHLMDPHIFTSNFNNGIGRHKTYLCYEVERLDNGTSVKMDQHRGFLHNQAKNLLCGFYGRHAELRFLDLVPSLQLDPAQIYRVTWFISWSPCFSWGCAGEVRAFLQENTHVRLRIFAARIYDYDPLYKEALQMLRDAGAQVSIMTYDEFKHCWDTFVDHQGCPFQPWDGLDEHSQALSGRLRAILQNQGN
A3G deaminase – APOBEC3G DNA deaminase inhibitors, primary screen, biochemical, fluorescence, single-stranded DNA substrate, uHTS. DNA dC->dU-editing enzyme APOBEC-3G (Homo sapiens), Q9HC16. recombinant A3G, ssDNA deamination FAM/TAMRA fluorescence. inhibition, % at 20 µM. 0.28% of 330,000 active. AID 493012, 2011;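 active = inhibition of at least 40% at 20 µM, with no more than 30% in the related APOBEC3A deaminase screen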
Target sequence (Q9HC16 whole entry, looked up): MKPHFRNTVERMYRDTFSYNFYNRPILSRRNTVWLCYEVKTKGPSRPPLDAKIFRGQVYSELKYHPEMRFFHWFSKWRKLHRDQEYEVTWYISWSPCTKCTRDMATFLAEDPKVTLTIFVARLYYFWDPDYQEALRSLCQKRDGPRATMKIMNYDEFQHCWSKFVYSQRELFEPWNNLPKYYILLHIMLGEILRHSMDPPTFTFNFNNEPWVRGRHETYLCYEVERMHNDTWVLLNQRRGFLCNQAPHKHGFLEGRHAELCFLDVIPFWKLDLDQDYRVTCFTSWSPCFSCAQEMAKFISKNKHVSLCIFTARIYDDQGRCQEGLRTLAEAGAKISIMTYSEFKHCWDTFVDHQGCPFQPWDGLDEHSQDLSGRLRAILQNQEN
PfGluPho conf – PfG6PD inhibitors, hit retest, confirmation, biochemical, fluorescence intensity, single concentration | recombinant PfGluPho, NADPH-diaphorase-resazurin fluorescence | inhibition, % at 20 µM | shares compounds with PfG6PD inh | 34% of 2,400 active;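 active = inhibition of at least 50% at 20 µM in any single replicate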
Diaph ctr 10uM – diaphorase inhibitors and chemical oxidizers, confirmation, counter-screen for P. falciparum G6PD inhibitor project, biochemical, fluorescence intensity, 10 µM NADPH; shares compounds with PfG6PD inh; diaphorase-coupled resazurin reduction, NADPH 10 uM; inhibition, % at 20 µM; 39% of 820 active; AID 504862, 2011;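 active = average inhibition reaching 50% or more with the compound at 20 µM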;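 also: resorufin red fluorescence formed as diaphorase reduces resazurin using NADPH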
Diaphorase 30uM – diaphorase inhibitors and chemical oxidizers, confirmation, counter-screen for P. falciparum G6PD inhibitor project, biochemical, fluorescence intensity, 30 µM NADPH. shares compounds with PfG6PD inh. Diaphorase/resazurin coupled assay, resorufin fluorescence. inhibition, % at 20 µM. 29% of 820 active. AID 504863, 2011;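 active = inhibition averaging 50% or more, tested at 20 µM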
Of the large screens only hits and unclear results are named; the others gave an inactive call (follow-up assays come after a bar, where shown). In the library only some 2.9% were active in any assay of this set; here they are far more common.

COc1cccc(C(C)(O)c2nc(-c3ccc(N(C)C)cc3)cs2)c1 (stereo unspecified)	none (no result: PfG6PD inh, A3A deaminase, A3G deaminase)
COc1ccc(OC)c(CCNC(=O)CC2(CC3=NS(=O)(=O)c4ccccc4N3)CCCC2)c1	none
COC(=O)N1C(=O)[C@@](c2ccccc2)(C(C)C)N1C(=O)OC	none
COc1ccc(NC(=O)CCN2C(=O)c3ccccc3C2=O)c(OC)c1	none (no result: H9c2 TAG inh)
CC(C)C[C@H](NC(=O)c1[nH]cnc1C(=O)Nc1ccc(CNC(=O)OC(C)(C)C)cc1)C(=O)OC(C)(C)C	none
COc1cccc(C(=O)Nc2nnc(S(=O)(=O)N3CCCC3)s2)c1	PfG6PD inh 93.5 (no result: H9c2 TAG inh) | PfGluPho conf 70.8 | Diaph ctr 10uM 57.7 | Diaphorase 30uM 51.1
COc1cc(OC)cc(C(=O)NCC(=O)N2CCN(c3ccc(O)cc3)CC2)c1	PfG6PD inh 59.8 (no result: H9c2 TAG inh) | PfGluPho conf inactive
Cc1sc(NC(=O)Nc2ccccc2)c(C(N)=O)c1C	PfG6PD inh 74 | PfGluPho conf inactive
CN1CCN(C(=S)c2ccc([N+](=O)[O-])cc2)CC1	PfG6PD inh 61 (no result: H9c2 TAG inh) | PfGluPho conf 55 | Diaph ctr 10uM inactive | Diaphorase 30uM inactive
Cc1cc(O)c2c(C)c(CC(=O)N3CCN(C(=O)C4COc5ccccc5O4)CC3)c(=O)oc2c1 (stereo unspecified)	none (no result: H9c2 TAG inh)
CN(Cc1ccco1)S(=O)(=O)c1nnc(NC(=O)c2ccc(F)cc2)s1	PfG6PD inh 98.0 (no result: H9c2 TAG inh) | PfGluPho conf 83.1 | Diaph ctr 10uM 72.1 | Diaphorase 30uM 54.9
O=C1C=CC(=O)N1CCNc1ncc(C(F)(F)F)cc1Cl	PfG6PD inh 79.4 | PfGluPho conf 66.3 | Diaph ctr 10uM inactive | Diaphorase 30uM inactive
CCn1c(SCC(=O)N2CCCC2)nnc1-c1ccco1	none (no result: H9c2 TAG inh)
Cc1ccc(S(=O)(=O)Nc2ccc(O)c3cccnc23)cc1	none (no result: H9c2 TAG inh)
COc1ccc(NC(=O)CCNC(=O)Cn2ccc3ccccc3c2=O)cc1Cl	none (no result: H9c2 TAG inh)
CC(C)=CCC/C(C)=C/C=N/NC(=O)c1ccccc1[N+](=O)[O-]	PfG6PD inh 67 (no result: H9c2 TAG inh) | PfGluPho conf inactive
CN1CCN(c2ccc(CNC(=O)c3ccc(-c4ccc(F)c(F)c4)c4ccoc34)cc2)CC1	none (no result: PfG6PD inh, A3A deaminase, A3G deaminase)
CC(OC(=O)CSc1ccc([N+](=O)[O-])cc1)C(=O)NCc1ccccc1 (stereo unspecified)	PfG6PD inh 65.7 | PfGluPho conf inactive
COc1ccc(/C=N/NC(N)=S)cc1OC(=O)c1ccccc1	none
N=c1n(CCN2CCCCC2)c2ccccc2n1CC(=O)c1ccc(Cl)c(Cl)c1	PfG6PD inh 93 | PfGluPho conf inactive
COc1ccccc1CNC(=O)COC(=O)c1cc(C)nc2ccccc12	none
CCN(CC)c1ccc(N)cc1S(=O)(=O)Nc1ccccc1OC	PfG6PD inh 67.2 | PfGluPho conf inactive
Cc1ccc(C(=O)NCCC2=CCCCC2)cc1S(=O)(=O)N1CCCCC1	none
CN(C)c1ccc(C(=S)N2CCN(Cc3ccccc3)CC2)cc1	PfG6PD inh 69 | PfGluPho conf inactive
C=CCNCc1ccc(C(=O)NCCCCCCC)cc1[N+](=O)[O-]	none
CCc1ccc(CN2CCC(n3nccc3NC(=O)C3CCCC3)CC2)cc1	none
CC1=C(C)CC(C(=O)NCc2ccccc2F)C(C(=O)O)C1 (stereo unspecified)	none (no result: PfG6PD inh, H9c2 TAG inh)
COc1ccc(OC)c(NC(=O)CSc2ncnc3sc(C)cc23)c1	none (no result: A3A deaminase, A3G deaminase)
CCOC(=O)c1cnc(-c2cccc(OC)c2)[nH]c1=O	PfG6PD inh 96 (no result: H9c2 TAG inh) | PfGluPho conf 78 | Diaph ctr 10uM 75 | Diaphorase 30uM 56
COc1ccc(-n2c(C)cc(C(=O)NC3CCCCC3)c2C)cc1	PfG6PD inh 70.6 (no result: H9c2 TAG inh) | PfGluPho conf inactive
Cc1ccc(N2CCN(C(=S)c3ccc(-c4ccccc4[N+](=O)[O-])o3)CC2)cc1	PfG6PD inh 59.6 | PfGluPho conf inactive
O=C1C=C(NCCc2cc(Br)c(O)c(Br)c2)C(=O)c2ncccc21	PfG6PD inh 115.4, H9c2 TAG inh 52.8 (no result: A3A deaminase, A3G deaminase) | PfGluPho conf 100.8 | Diaph ctr 10uM inactive | Diaphorase 30uM inactive
CCOC(=O)c1ccc(NC(=O)CSc2nccn2C)cc1	none
CN(C)CCn1c(=O)n(-c2ccc(F)cc2)c(=O)c2c3c(sc21)CCCCC3	none
CC(=NNC(=S)N1CCCC1)c1ccccn1	PfG6PD inh 67.1 (no result: A3A deaminase, A3G deaminase) | PfGluPho conf inactive
CN(CC(=O)Nc1ccccc1Cl)C(=O)COC(=O)/C=C/c1cccc(C(F)(F)F)c1	PfG6PD inh 79 | PfGluPho conf inactive
O=C(CNC(c1ccccc1)c1ccccc1)Nc1ccccc1F	none (no result: H9c2 TAG inh)
CCOC(=O)c1c(C)[nH]c2cc(Br)c(O)cc12	none
CCOc1ccccc1OCc1nn2c(COc3ccccc3)nnc2s1	PfG6PD inh 68.9 (no result: H9c2 TAG inh) | PfGluPho conf inactive
O=C(COc1ccccc1F)OCC(=O)c1ccc([N+](=O)[O-])cc1	PfG6PD inh 88 | PfGluPho conf 52 | Diaph ctr 10uM inactive | Diaphorase 30uM inactive
CCCCN(CC)C(=O)CSc1nc2c(sc(=S)n2-c2ccc(OCC)cc2)c(=O)[nH]1	none (no result: A3A deaminase, A3G deaminase)
CCOC(=O)Nc1ccc(NCc2ccc(F)cc2)nc1N	PfG6PD inh 97.8 | PfGluPho conf 79.5 | Diaph ctr 10uM inactive | Diaphorase 30uM inactive
COc1ccc(CNC(=O)c2nnn(-c3cccc(C(F)(F)F)c3)c2N)cc1	none
O=C(COC(=O)CSc1ccc([N+](=O)[O-])cc1)NCCCc1ccccc1	PfG6PD inh 65.7 | PfGluPho conf inactive
O=C(Nc1nnc(S(=O)(=O)N2CCCCC2)s1)c1ccc(Cl)cc1	PfG6PD inh 105.9 | PfGluPho conf 44.1 | Diaph ctr 10uM 59.3 | Diaphorase 30uM inactive

Compound activity from PubChem BioAssay.
